Measured values as given in PubChem BioAssay AID1851 (National Center for Advancing Translational Sciences (NCATS), 2009).
In all, about 16,000 compounds went through this assay and about 5,700 (36%) were called active. Inconclusive results (about 24%) are left out. The call rests on the fitted dose curve; in most records, active means well fitted curve in the direction sought with a large enough effect; inconclusive means small, poorly fitted or top-dose-only effect, or effect the other way; inactive means no such curve, though single readings can be large or run the other way. The list shows a part of the results.

What follows are compounds tested against Cytochrome P450 1A2 (Homo sapiens) (UniProt P05177) (assay: Cytochrome panel assay with activity outcomes). Conditions: recombinant CYP, pro-luciferin dealkylation, luminescence, p450-cyp1a2; series mostly up to 57.1 µM.
On the % scale 0 is the no-effect control and ±100 the full control effect.

Chain of Cytochrome P450 1A2 (Homo sapiens) (P05177 whole entry, looked up): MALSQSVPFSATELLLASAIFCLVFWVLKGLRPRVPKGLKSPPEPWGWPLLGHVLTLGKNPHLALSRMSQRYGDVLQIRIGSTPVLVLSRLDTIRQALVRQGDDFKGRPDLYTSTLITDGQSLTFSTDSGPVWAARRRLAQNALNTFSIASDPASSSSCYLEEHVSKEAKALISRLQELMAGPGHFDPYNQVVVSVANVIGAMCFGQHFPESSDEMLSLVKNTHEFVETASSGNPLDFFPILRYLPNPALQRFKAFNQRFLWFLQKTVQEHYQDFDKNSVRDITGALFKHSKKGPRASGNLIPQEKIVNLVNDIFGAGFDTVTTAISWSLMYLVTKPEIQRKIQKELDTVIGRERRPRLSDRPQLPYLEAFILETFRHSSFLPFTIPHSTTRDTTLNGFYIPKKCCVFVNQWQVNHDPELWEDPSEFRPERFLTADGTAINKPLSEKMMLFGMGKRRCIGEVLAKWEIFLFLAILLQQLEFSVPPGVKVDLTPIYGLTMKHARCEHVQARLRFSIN

AC50, inactive:
O=S(=O)(c1ccccc1)N1CCC2(CCN(Cc3ccncc3)CC2)CC1
CC(C)COCC1CC2(CC(C)(c3csc(N)n3)OC2=O)C(=O)O1 (stereo not given)
CC(C)CCNC(=O)Cc1ccccc1[N+](=O)[O-]
CCN1CCc2c(sc(NC(=O)c3ccc(S(=O)(=O)N4CCOCC4)cc3)c2C(=O)OC)C1
COc1cccc2c1C(=O)c1c(O)c3c(c(O)c1C2=O)C[C@](O)(C(=O)CO)C[C@H]3O[C@@H]1C[C@H](N)[C@H](O)[C@H](C)O1
CCCc1nnc(SCC(=O)N2CCCC(C)C2)n1CC1CCCO1 (stereo not given)
CC(SCc1cn2cc(Cl)ccc2n1)C(=O)O (stereo not given)
Cc1ccc(NC(=O)c2ccc(CSc3nnc(-c4ccncc4)n3C)cc2)cc1
CCOc1ccc2ccccc2c1C(=O)N[C@@H]1C(=O)N2[C@@H]1SC(C)(C)[C@@H]2C(=O)O
COc1cc(C)ccc1OCCOc1cc(C)ccc1Cl
COc1ccc(Cc2n[nH]c(=O)c3ccccc23)cc1OC
Cc1ccc(C(=O)N2CCN(C3c4cccc5cccc(c45)C3NS(=O)(=O)c3ccccc3)CC2)cc1 (stereo not given)
COCC(=O)N1CCC2(CCCN(Cc3ccccc3)C2)CC1
O=C1NCC2(CCN(CCc3ccccc3)CC2)O1
O=C(c1cc(C(F)(F)F)cc(C(F)(F)F)c1)N1CCC2(CC1)CN(Cc1ccccc1)C2
COc1c(N2CCN(C(=S)Nc3ccc(F)cc3)C(C)C2)c(F)cc2c(=O)c(C(=O)O)cn(C3CC3)c12 (stereo not given)
O=C(CN1C(=O)c2ccccc2C1=O)NCC(=O)OCC(=O)c1ccc(Br)cc1
C[C@@H]1CCN=C(N)S1
Cc1ccc(NC(=O)C2CCN(S(=O)(=O)c3c(C)n[nH]c3C)CC2)nc1
CC(C)(C)c1ccc(COC(=O)CNC(=O)CNC(=O)Cc2ccccc2)cc1
CCNC(=O)C/C(C)=N/NC(=O)C12CC3CC(CC(C3)C1)C2
O=S(Cc1ccccc1)CC(O)(c1ccccc1)c1ccccc1 (stereo not given)
CC(C)(C)c1ccc(OC(=O)Cn2c(C(F)(F)F)nc3ccccc32)cc1
O=C(O)COC(=O)Cc1ccccc1Nc1c(Cl)cccc1Cl
N#CC(c1ccc(Cl)cc1)(c1ncc(C(F)(F)F)cc1Cl)N1CCOCC1 (stereo not given)
O=C(O)C1CCCCC1C(=O)Nc1cc(Cl)ccc1Cl (stereo not given)
O=C1C2Sc3[nH]c(=O)sc3C(c3ccccc3)C2C(=O)N1c1ccc(Cl)cc1 (stereo not given)
CCOC(=O)N1CCN(C(=O)CNS(=O)(=O)c2cccs2)CC1
C[N+](C)(C)CC(=O)O
COCC(=O)N1CCC2(CC1)CN(Cc1ccc(C#N)cc1)C2
Cc1ccc(CS(=O)(=O)CCC(=O)NCCCOC(C)C)cc1
Cc1ccc(Oc2nn[nH]n2)cc1
Cn1c(CNS(=O)(=O)c2ccc(F)cc2)n[nH]c1=S
CCCCn1nc2cc(C(=O)NCC3CC3)ccc2c1OCC
CC(=O)N1CCC2(CCN(Cc3ccncc3)CC2)CC1
C[C@H]1[C@@H](O)[C@@H](C)\C=C/C=C\C=C/C=C\C=C/C=C\C=C/[C@@H](O[C@H]2O[C@@H](C)[C@@H](O)[C@@H](N)[C@@H]2O)C[C@@H]2O[C@](O)(C[C@@H](O)C[C@@H](O)[C@@H](O)CC[C@@H](O)C[C@@H](O)CC(=O)O[C@H]1C)C[C@@H](O)[C@H]2C(=O)O (stereo in doubt)
CN(C)c1ccc(-c2noc(C3CCN(S(=O)(=O)c4cccc(C(=O)O)c4)CC3)n2)cc1
Cn1c(=O)c2cc(S(=O)(=O)NCCC(=O)NCc3ccccc3Cl)ccc2n(C)c1=O
Cc1cccc(C)c1NC(=O)CS(=O)CC(=O)Nc1ccc(F)cc1F (stereo not given)

AC50, active:
Clc1cccc(Nc2nnc(-c3ccccc3)c3ccccc23)c1 1260 nM
CCNc1ncc2nc(-c3cccs3)c(=O)n(Cc3cccs3)c2n1 1260 nM
COc1ccccc1-c1ccc2ncnc(N(C)C)c2c1 1260 nM
N#Cc1c(-c2ccccc2)nc2n(c1=O)CCS2 3160 nM
C=CC[n+]1c(-c2ccc(C)cc2)csc1NNC(=O)Nc1ccccc1 10000 nM
CC(C)(C)C(=O)NC(Nc1cccc2cccnc12)C(Cl)(Cl)Cl (stereo not given) 20000 nM
COc1ccccc1-c1ccc2ncnc(NCCN3CCOCC3)c2c1 15800 nM
Cc1cccc(-c2n[nH]c([N+](=O)[O-])n2)c1 14100 nM
N#Cc1ccccc1-c1ccc2ncnc(NCCN3CCOCC3)c2c1 10000 nM
O=C(Nc1cccc(-c2nc3ncccc3o2)c1)c1sc2ccccc2c1Cl 708 nM
N#CC(C#N)=NNc1ccc2cn[nH]c2c1 1260 nM
COc1cccc(Nc2ncc3nc(C)c(=O)n(C4CC4)c3n2)c1 1260 nM
CC(C)[C@H](CO)Nc1nc(Nc2cc(N)cc(Cl)c2)c2ncn(C(C)C)c2n1 501 nM
Cc1ccc(N=CC2=C(O)CC(c3ccco3)CC2=O)cc1 (stereo not given) 25100 nM
Cc1cccn2c(=O)c(/C=N/O)c(N3CCCC3)nc12 891 nM
O=C(Nc1ccccc1)OCc1cc(-c2ccc(Cl)cc2)on1 562 nM
CS(=O)(=O)Nc1cccc(-c2nc(Nc3ccc(F)cc3)c3ccccc3n2)c1 794 nM
CCNC(=S)NNC(=O)c1cc(C2CC2)nc2ccccc12 8910 nM
Cc1ccc(-c2nn(-c3ccccc3)cc2CSC(=N)N)cc1 12600 nM
Cc1ccc(C)c(-c2cc(C(=O)NCc3cccs3)c3ccccc3n2)c1 2240 nM
c1ccc(CNc2nc(-c3ccc4c(c3)OCO4)nc3ccccc23)cc1 501 nM
COc1ccc(-c2cc(C(F)(F)F)nc(N3CCCCC3)n2)cc1OC 631 nM
O=C(CCc1ccc(S(=O)(=O)NC2CCCCC2)cc1)N(Cc1ccccc1)Cc1ccccc1 1580 nM
CCOc1ccc(-c2nnc(-c3ccncc3)o2)cc1 2510 nM
Cc1ccc(S(=O)(=O)CC#CCOC(=O)c2ccc([N+](=O)[O-])cc2)cc1 6310 nM
Cc1cc(SC(C)C(=O)Nc2c(C)n(C)n(-c3ccccc3)c2=O)nc2ccccc12 (stereo not given) 1000 nM
O=S(=O)(Nc1ccc2oc(-c3ccccc3)nc2c1)c1ccccc1 5010 nM
Cc1ccccc1C(=O)NC(C)c1ccc2c(c1)CCCC2 (stereo not given) 11200 nM
CCCCN=c1sc(C(=O)OC)cc(=O)n1CCCC 251 nM
CN(C)C(=O)c1ccc(-c2nc(NCc3cccs3)c3ccccc3n2)cc1 12600 nM
Cn1c(=O)c(-c2ccc(Cl)cc2)nc2cncnc21 25.1 nM
c1csc(CNc2nc(-c3ccc4c(c3)OCO4)nc3ccccc23)c1 794 nM
Cc1c(C(=O)N/N=C/c2ccccc2)sc(=S)n1C 891 nM
Cc1noc(C)c1-c1nc(NC2CCNCC2)c2ccccc2n1 5010 nM
S=C1N[C@H](c2ccccc2)N[C@H](c2ccccc2)S1 3160 nM
CCn1c2ccccc2c2nnc(NCCCO)nc21 1580 nM
COc1cccc(/C=N/NC(=O)CO/N=C(\C)c2cccs2)c1OC 1410 nM
COc1ccc(C(=O)N2CCC3(CCCN(C(=O)Nc4cccc(F)c4)C3)CC2)cc1 20000 nM
COc1ccc(CNc2ncnc3ccc(-c4ccc(N(C)C)cc4)cc23)c(OC)c1 2510 nM
O=C(c1ccccc1)c1ccc2nc(-c3ccc(NC(=O)c4ccccc4Br)cc3)[nH]c2c1 8910 nM
Nc1ccc(Nc2ccccc2)cc1 12600 nM
CCOC(=O)C[n+]1c(C)sc2ccc(OC)cc21 14100 nM
Cc1nc2c(OCc3ccccc3)cccn2c1CC#N 398 nM
c1ccc(Nc2nc(-c3ccoc3)nc3ccccc23)cc1 200 nM
Cc1nc2cnc(Nc3ccccc3)nc2n(Cc2cccs2)c1=O 1580 nM
S=c1[nH]nc(CCc2ccccc2)n1Cc1ccccc1 25100 nM

activity, negative = inhibition, inactive:
O=C(NNS(=O)(=O)c1ccccc1)c1cccnc1 2.15% [at 2.29 µM]
CO[C@H]1COC(=O)C/C=C\[C@@H](C)COC(=O)[C@H]2CCCN2C(=O)C/C=C\[C@H]1C 4.01% [at 11.4 µM]
CC(C)[C@@H](OCc1ccccc1)[C@H](C)/C=N\OC[C@@H](O)[C@@H]1O[C@@H]2OC(C)(C)O[C@@H]2[C@H]1O -0.825% [at 11.4 µM]
O=C1C[C@@H](O)[C@@H](O)[C@@H]2[C@H]3C(=O)N(c4ccc(F)cc4F)C(=O)[C@@H]3CC[C@H]12 8.95% [at 11.4 µM]
Cn1c(=O)c2c(ncn2CN2CCN(Cn3cnc4c3c(=O)n(C)c(=O)n4C)CC2)n(C)c1=O -18.2% [at 2.29 µM]
C#CCCCO/N=C1/C[C@@H](O)[C@@H](O)[C@@H]2[C@@H]3C(=O)N(C[C@@H]4CCCO4)C(=O)[C@H]3CC[C@@H]12 1.69% [at 11.4 µM]
C[C@@H](N)[C@@H](C)Cc1ccccc1 -20% [at 11.4 µM]
CSCC[C@@H]1NC(=O)C/C=C\[C@@H](C)COC(=O)[C@H](C)COC1=O -2.99% [at 11.4 µM]
O=C(CCN1CCCCC1)N1CCc2c([nH]c3ccccc23)[C@H]1c1cccnc1 -19.7% [at 2.29 µM]
CCOC(=O)N/N=C1/C[C@@H](O)[C@@H](O)[C@@H]2[C@@H]3C(=O)N(c4cccc(Oc5ccccc5)c4)C(=O)[C@H]3CC[C@H]12 -3.4% [at 11.4 µM]
